Source: PubChem
CYP2C9 inhib: inhibitors of human CYP2C9; CYP2C9 Supersomes, luciferin-H conversion, luminescence; 20% of 96,000 active; P11712; inhibition, % at 5 µM;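 active = blocking of liver enzyme CYP2C9 beyond about 50% at 5 µM, limit read from the data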
Target sequence (P11712 whole entry, looked up): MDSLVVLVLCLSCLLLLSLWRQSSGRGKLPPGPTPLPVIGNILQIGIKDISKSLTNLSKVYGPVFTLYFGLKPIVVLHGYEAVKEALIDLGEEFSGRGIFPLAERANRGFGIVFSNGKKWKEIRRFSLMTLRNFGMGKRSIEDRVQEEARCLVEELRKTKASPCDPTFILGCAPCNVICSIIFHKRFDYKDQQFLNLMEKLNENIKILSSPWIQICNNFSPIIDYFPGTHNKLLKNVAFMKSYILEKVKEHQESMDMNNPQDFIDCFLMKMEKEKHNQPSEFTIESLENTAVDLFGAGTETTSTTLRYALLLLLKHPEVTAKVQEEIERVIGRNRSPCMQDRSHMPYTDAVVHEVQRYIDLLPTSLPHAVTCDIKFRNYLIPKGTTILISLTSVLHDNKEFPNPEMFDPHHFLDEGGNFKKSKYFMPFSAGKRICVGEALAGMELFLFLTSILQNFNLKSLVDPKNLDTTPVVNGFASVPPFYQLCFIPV
CYP2C19 activ: activators of human cytochrome P450 2C19; recombinant CYP2C19, luciferin-H EGE luminescence; active compounds read high; 0 = fully inhibited enzyme, 1 = untreated enzyme; activation factor at 5 µM; 96,000 tested, under 10 active; AID 1025;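 active = activation factor of at least 2 at 5 µM in the primary screen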;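 also: 0 = wells with 2.5 mM tranylcypromine and 1 = vehicle-only wells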
PLAP act: activators of human placental alkaline phosphatase | P05187 | purified PLAP enzyme, luminescent substrate read-out; active compounds read high | activation fold at 20 µM | 1.2% of 96,000 active | AID 696; in the data active = activation fold above about 2
CYP2C9 activ: increases human cytochrome P450 2C9 activity; P11712; recombinant CYP2C9, luciferin-H conversion, luminescence; active compounds read high; factor 1 = untreated enzyme, 0 = blocked; activation factor at 5 µM; 1.4% of 96,000 active; AID 1024;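 active = activation factor of 2 or more for CYP2C9 at a 5 µM dose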;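 also: 0 = sulfaphenazole-blocked wells and 1 = vehicle-only wells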
CYP2C19 inhib: blocks human cytochrome P450 2C19; CYP2C19 Supersomes, luciferin-H EGE luminescence, 30 min; AID 778; 21% of 96,000 active; inhibition, % at 5 µM; P33261;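 active = CYP2C19 inhibition above a set limit at 5 µM in the primary screen, cut at about 50% in these data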;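 also: plate controls were negative control wells for no effect and 2.5 mM tranylcypromine positive control for full effect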
* marks the source's active call; other numbers are inactive results; x = no result shown. Rows were chosen to be rich in hits. Some 31% of all compounds tested hit in one or more screens of this group.

SMILES	CYP2C9 inhib	CYP2C19 activ	PLAP act	CYP2C9 activ	CYP2C19 inhib
CCOc1ccc(C2C(C#N)=C(C)NC3=C2C(=O)c2ccccc23)cc1 (stereo not drawn)	97*	0	1.2	0	99*
Cc1ccc(S(=O)(=O)NCCSc2nnnn2C)cc1	-3	0.6	0.8	1	40
COc1ccc(NC(=O)CCn2cccc2)cc1	3	0.5	1.1	1	51*
CCOC(=O)N1CCC(NC(=O)c2cc3c(C)nc4ccccc4c3o2)CC1	61*	0.6	1.6	0.4	40
Cc1nonc1NC(=O)CSc1nc(C2CCCCC2)nc2ccccc12	50*	1	1.1	0.5	2
COC(=O)c1ccccc1NC(=O)Cn1ccnc1	84*	0	1.2	0.2	100*
COc1ccc(-c2cc(C(=O)N(C)Cc3ccccc3)no2)cc1OC	50*	0.8	0.9	0.5	21
Cc1ccc(CN(Cc2cc3cc4c(cc3[nH]c2=O)OCCO4)Cc2nnnn2Cc2ccco2)cc1	96*	0.1	1.6	0	88*
CCOC(=O)/C(N=O)=C(\O)C1CCN(C(=O)OCC)CC1	11	0.9	1	0.9	8
Cc1ccnc(NC(=O)c2cccc(NC(=O)COc3ccccc3)c2)c1	30	0.8	1	0.7	22
Cc1ccc(C)c(S(=O)(=O)N2C(=S)NC(=O)C2C(C)C)c1 (stereo not drawn)	95*	0.4	1.1	0	56*
CC(C)OC(=O)CC(=O)CSc1nc2c(cc1C#N)CCCCC2	87*	0.3	1	0.1	73*
Cc1ccc(Oc2nnc(-c3ccccc3)c3ccccc23)cc1	58*	0.9	0.9	0.4	8
C/C(N)=C(/C#N)C(=O)COC(=O)CSc1ccc2ccccc2c1	5	0.7	0.9	1	28
CCn1c(SCC(=O)Nc2nc(-c3ccc(C)cc3)cs2)nnc1-c1ccccc1	85*	0.6	1.2	0.2	42
CCOC(=O)C1=C(CSc2nc3c(cc2C#N)CN(C)CC3)OC(N)=C(C#N)C1c1ccc(F)cc1 (stereo not drawn)	86*	0.1	1.6	0.1	92*
CCCn1nnnc1NCc1ccccc1OCc1cccs1	42	0.8	0.8	0.6	24
COc1ccc2oc(C(F)(F)C(F)(F)F)cc(=O)c2c1	7	1	0.9	0.9	2
CCN(CC(=O)NCc1cccs1)S(=O)(=O)c1ccc(C(C)C)cc1	-45	0.7	0.9	1.5	26
Cn1cnc2cc(NS(=O)(=O)c3ccc(Br)cc3)ccc21	69*	0.1	1.1	0.3	93*
O=C(O)CCc1c(C(=O)O)[nH]c2ccccc12	54*	0.9	1	0.5	6
C=CCNc1ncnc2c1cnn2-c1cccc(C)c1	73*	0.3	0.9	0.3	66*
COc1ccc(CCNC(=O)CC2COc3ccccc3O2)cc1OC (stereo not drawn)	97*	0	1.5	0	97*
O=C(Nc1nc(C2C3CC4CC(C3)CC2C4)cs1)c1cc2cc([N+](=O)[O-])ccc2oc1=O (stereo not drawn)	-8	1	0.9	1.1	-4
COc1cc(OC)cc(C(=O)Nn2cc(C(=O)N3CCN(C)CC3)c3ccccc3c2=O)c1	58*	0.9	0.9	0.4	11
SMILES	CYP2C9 inhib	CYP2C19 activ	PLAP act	CYP2C9 activ	CYP2C19 inhib
Cc1cc(=O)oc2cc3c(cc12)OCCN3	9	0.9	1.2	0.9	6
CC(C)CNC(=O)NC(=O)COc1ccc(C=O)cc1	83*	0.1	1	0.2	95*
CC(/C=C/c1cccs1)=C\C(=O)O	-1	1.1	1.1	1	-13
CCc1c(C)nc2[nH]nc(NC(=O)C(F)(F)F)n2c1=O	10	1	0.9	0.9	3
CCCCC(=O)Nc1nc(C)c(-c2csc(Nc3ccccc3OC)n2)s1	41	0.9	0.9	0.6	10
COc1cc(NC(=O)c2cccs2)cc(OC)c1	21	0.8	0.8	0.8	23
CCCCOc1ccc(-c2nc(=S)[nH][nH]2)cc1	16	1	1.6	0.8	3
COc1ccc(-c2nc(N3CCOCC3)nc3n[nH]c(N)c23)cc1	-4	0.9	1.1	1	6
Cc1cccc(C)c1N(CC(=O)Nc1cc(Cl)ccc1Oc1ccccc1)S(C)(=O)=O	66*	1	1.1	0.3	-4
CCCCC(c1nnnn1CCOC)N1CCN(c2cccc(OC)c2)CC1 (stereo not drawn)	54*	0.3	1.5	0.5	70*
c1ccc2[nH]c(CSc3nc4ccccc4o3)nc2c1	70*	0	1.7	0.3	100*
O=C(c1ccco1)c1nnn(Cc2ccccc2)c1-c1ccccc1	54*	0.9	1	0.5	13
COc1ccc(S(=O)(=O)Nc2ccccc2SC)cc1C	-104	0	1.2	2*	99*
CC1CCN(C(=O)CCc2ccc(S(=O)(=O)NC(C)(C)C)cc2)CC1	63*	0.3	1.6	0.4	74*
O=c1c(-c2ccnn2-c2ccccc2F)cnc2n1CCS2	12	0.4	1.1	0.9	58*
COc1ccc(CCNC(=O)C2CCN(S(=O)(=O)c3ccc(OC)c(OC)c3)CC2)cc1	-30	1	1.2	1.3	2
COc1cccc(C2=CC(c3ccccc3)n3ncnc3N2)c1 (stereo not drawn)	55*	0.5	1.3	0.4	55*
Cc1cc2oc(=O)cc(CN3CCN(C/C=C/c4ccccc4)CC3)c2cc1O	84*	0.5	1.7	0.2	45
Cc1nn(-c2ccccc2)c2c1C1(C(=O)N(C(C)C)c3ccccc31)C(C#N)=C(N)O2 (stereo not drawn)	46	0.5	1	0.5	48
COCCn1c(C)cc(C(=O)COC(=O)c2cc3c(s2)CCC3)c1C	-7	0.4	1.6	1.1	57*
Cc1cc2n(n1)C(c1ccccc1)Nc1ccccc1-2 (stereo not drawn)	24	0.6	0.9	0.8	39
Cc1ccccc1N(CC(=O)NC1CCCC1)C(=O)CS(=O)CC(=O)Nc1ccc2c(c1)OCO2 (stereo not drawn)	90*	0.8	1.7	0.1	22
COc1ccc(CCNC(=O)C2CCN(c3ccc(N4CCOCC4)nn3)CC2)c(OC)c1	23	0.6	1.6	0.8	41
CC(=O)N1CCC(N(C(=O)Nc2ccc(F)cc2)C2CCCC2)CC1	8	1.1	1	0.9	-11
O=C(CSc1ccc(Cl)cc1)c1ccco1	16	0.9	1.1	0.8	13
CCCSC1=C(C#N)C(c2ccc(Cl)cc2Cl)CC(=O)N1 (stereo not drawn)	67*	0.6	1.1	0.3	37
Cc1ccc(-n2c(CNc3ccc(F)cc3)nnc2SCC(=O)N2CCCC2)cc1	-3	1.1	1.5	1	-12
